Data reported in PubChem BioAssay (NCATS).
Where “and” joins values, the source holds several entries; their conditions need not be identical. Equal entries are not always repeated. More than one record can exist for a structure, and the calls need not agree. Calls of active or inactive are those of the source. Unless noted, calls come from the whole dose curve; as a rule, active = well fitted curve in the direction sought with a large enough effect; inconclusive = small, poorly fitted or top-dose-only effect, or another doubt; inactive = no such curve, though single readings can be large; an effect the other way counts as inactive or inconclusive.

Legend:
[1] = molecular target: Muscarinic acetylcholine receptor M1 (Rattus norvegicus) (UniProt P08482); assay: qHTS Assay for Antagonists of Acetylcholine Muscarinic M1 Receptor: Kinetic Measurement of Intracellular Calcium Response (AID 943); note: nearly all actives have a fitted effect of over 75% in size; note: potency is the fitted concentration of half-maximal effect
Chain of Muscarinic acetylcholine receptor M1 (Rattus norvegicus) (P08482 whole entry, looked up): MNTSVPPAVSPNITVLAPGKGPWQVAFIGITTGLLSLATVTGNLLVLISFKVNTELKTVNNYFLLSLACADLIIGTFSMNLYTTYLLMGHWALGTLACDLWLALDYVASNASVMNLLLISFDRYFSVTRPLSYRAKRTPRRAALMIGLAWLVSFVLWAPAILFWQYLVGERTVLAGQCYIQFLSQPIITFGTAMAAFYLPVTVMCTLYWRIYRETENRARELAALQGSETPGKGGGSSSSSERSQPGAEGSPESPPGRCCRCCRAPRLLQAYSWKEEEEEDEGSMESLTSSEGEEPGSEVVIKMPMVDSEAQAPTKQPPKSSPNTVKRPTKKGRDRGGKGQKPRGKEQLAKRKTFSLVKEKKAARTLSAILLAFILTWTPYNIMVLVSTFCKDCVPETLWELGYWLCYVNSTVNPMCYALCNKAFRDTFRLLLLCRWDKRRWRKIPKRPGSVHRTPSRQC
Outline: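 Antagonism measured as reduction of carbachol-evoked (EC80, 100 nM final) calcium flux in rat M1-CHO cells after 10 min compound exposure. Fluo-4 signal read kinetically; ratio of maximal to basal fluorescence.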

[2] = molecular target: Pyruvate kinase PKM (Homo sapiens) (UniProt P14618); assay: qHTS Assay for Activators of Human Muscle Pyruvate Kinase (AID 954; active = well fitted curve in the direction sought with a large enough effect, not every such curve was filed as active; inconclusive = small, poorly fitted or top-dose-only effect, or effect the other way, or another doubt; inactive = no such curve, though single readings can be large or run the other way;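 note: 0% = uninhibited enzyme and -100% = no enzyme or full thiadiazolimine inhibition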)
Outline: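 Compound pinned into substrate mix (0.5 mM PEP, 0.1 mM ADP), then 0.1 nM PKM2 added; 1 h, RT. Stop/detection luciferase reagent added, luminescence read. Normalized to no-inhibition and no-enzyme or reference-inhibitor controls.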

[3] = molecular target: Alpha-galactosidase (Coffea arabica) (UniProt Q42656); assay: Counterscreen for Glucocerebrosidase Inhibitors: qHTS Assay for Coffee Bean alpha-Galactosidase at pH 4.5 (AID 957);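 note: plate controls were enzyme alone for no effect and no enzyme for full effect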
Chain of Alpha-galactosidase (Coffea arabica) (Q42656 whole entry, looked up): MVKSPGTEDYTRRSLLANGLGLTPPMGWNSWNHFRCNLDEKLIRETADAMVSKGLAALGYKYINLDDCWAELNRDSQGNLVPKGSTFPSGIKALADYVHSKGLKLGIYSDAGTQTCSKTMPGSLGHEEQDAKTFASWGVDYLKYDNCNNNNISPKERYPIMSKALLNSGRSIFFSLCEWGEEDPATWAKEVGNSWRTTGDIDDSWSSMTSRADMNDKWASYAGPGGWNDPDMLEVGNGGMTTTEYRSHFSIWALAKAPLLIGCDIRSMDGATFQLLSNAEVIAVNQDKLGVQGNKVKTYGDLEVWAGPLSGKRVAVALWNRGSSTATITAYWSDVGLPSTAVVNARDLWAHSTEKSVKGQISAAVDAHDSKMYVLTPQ
Outline: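 Fluorogenic qHTS at pH 4.5 (citrate buffer with Tween-20): 2 nM enzyme, 80 uM 4-MU-alpha-galactoside substrate, compound titrated 0.7 nM to 77 uM, 20 min room temperature. Glycine/NaOH stop; 4-MU read Ex 365/Em 440; Hill-equation AC50 against no-enzyme and enzyme controls.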

[4] = molecular target: Alpha-galactosidase (Coffea arabica) (UniProt Q42656); assay: Counterscreen for Glucocerebrosidase Inhibitors: qHTS Assay for Coffee Bean alpha-Galactosidase at pH 5.9 (AID 998);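 note: plate controls were uninhibited enzyme for no effect and no-enzyme basal signal for full effect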
Outline: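 In 50 mM citric acid pH 5.9 with 0.005% Tween-20, coffee bean enzyme hydrolyses 80 uM 4-MU alpha-D-galactopyranoside over 20 min at RT. Activity is normalized to controls; AC50 comes from Hill-modelled concentration-response data.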

[5] = Cellular Toxicity (caspase-3) Jurkat (AID 655); conditions: Jurkat caspase-3 activation, luminescence; caspase-3 activation: at 92.2 µM (top of the series), DMSO = 0%, tamoxifen = 100%;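 note: cells exposed to compound for 16 h at 37 °C before reading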; note: potency is the fitted concentration of half-maximal effect
Outline: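 5000 Jurkat cells/well; compound 16 hr, 37 °C; Caspase-Glo 3/7 added, 20 min RT; luminescence read. Norm: DMSO = 0%, tamoxifen 100 uM = 100%. AC50, Hill model.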

[6] = molecular target: Peroxisome proliferator-activated receptor delta (Homo sapiens) (UniProt Q03181); assay: qHTS assay for small molecule agonists of peroxisome proliferator-activated receptor delta signaling (AID 588534; calls by dose curve;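 note: 0% = DMSO basal wells and 100% = positive control agonist at 10 µM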)
Chain of Peroxisome proliferator-activated receptor delta (Homo sapiens) (Q03181 whole entry, looked up): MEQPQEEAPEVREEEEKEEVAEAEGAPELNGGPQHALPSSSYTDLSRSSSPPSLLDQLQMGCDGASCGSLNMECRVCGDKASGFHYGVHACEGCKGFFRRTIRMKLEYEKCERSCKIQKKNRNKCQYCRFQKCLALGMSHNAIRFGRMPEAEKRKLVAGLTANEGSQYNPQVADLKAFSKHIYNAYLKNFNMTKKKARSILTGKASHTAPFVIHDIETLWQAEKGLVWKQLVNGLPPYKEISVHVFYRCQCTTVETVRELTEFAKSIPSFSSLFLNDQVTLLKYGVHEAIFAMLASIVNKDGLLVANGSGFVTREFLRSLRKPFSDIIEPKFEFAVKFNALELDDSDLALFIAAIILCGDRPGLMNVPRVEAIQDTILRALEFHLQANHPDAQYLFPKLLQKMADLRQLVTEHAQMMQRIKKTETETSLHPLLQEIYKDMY
Outline: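 Agonist-mode beta-lactamase reporter readout (CCF4 dye, 2 h at RT) after 18 h at 37 °C exposure to a titration; Hill-equation fitting gave EC50 and maximal response.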

[7] = molecular target: Vitamin D3 receptor (Homo sapiens) (UniProt P11473); assay: qHTS assay for small molecule agonists of vitamin D receptor signaling (AID 588543; calls by dose curve;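 note: 0% = DMSO basal and 100% = reference agonist control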)
Chain of Vitamin D3 receptor (Homo sapiens) (P11473 whole entry, looked up): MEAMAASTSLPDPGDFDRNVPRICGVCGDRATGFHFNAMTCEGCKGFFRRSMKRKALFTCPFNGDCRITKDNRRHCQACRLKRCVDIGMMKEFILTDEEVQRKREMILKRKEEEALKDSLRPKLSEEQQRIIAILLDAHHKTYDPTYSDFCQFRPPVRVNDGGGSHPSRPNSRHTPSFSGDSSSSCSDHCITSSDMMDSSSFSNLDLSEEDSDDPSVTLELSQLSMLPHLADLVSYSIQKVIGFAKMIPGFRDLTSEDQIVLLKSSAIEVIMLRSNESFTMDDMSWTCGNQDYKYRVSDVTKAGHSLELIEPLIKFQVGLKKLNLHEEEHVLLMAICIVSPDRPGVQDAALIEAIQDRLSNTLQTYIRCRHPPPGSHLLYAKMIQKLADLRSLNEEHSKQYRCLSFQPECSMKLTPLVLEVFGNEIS
Outline: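 Reporter cells (HEK293T, VDR-UAS-bla) were seeded in medium with 2% charcoal-stripped serum and incubated 5 h, then compounds in concentration series were added for 16 h at 37 °C. Stimulation was scaled between DMSO basal and 50 nM 1α,25-dihydroxyvitamin D3.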

[8] = qHTS assay for small molecule antagonists of retinoid X receptor alpha signaling (AID 588546; active = well fitted inhibition curve with a large enough effect in the signal ratio, with a control signal flat, not every such curve was filed as active; inconclusive = small, poorly fitted or top-dose-only effect, or effect the other way, or a change in a side signal; inactive = no such curve, though single readings can be large or run the other way; the % refers to the signal ratio; note: potency is the fitted concentration of half-maximal effect;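 for max response: cells stimulated with 9-cis-retinoic acid as agonist; % is set by controls: 0 for no effect and ±100 for the full control effect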); conditions: HEK293T RXRa-UAS-bla, beta-lactamase ratio, antagonist mode; measured here: W530 green channel, cytotoxicity proxy
Outline: (§1)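 Beta-lactamase reporter inhibition, read as CCF4 fluorescence ratio (ex 405, em 460/530 nm) after 2 h at RT. HEK293T UAS-bla cells, 2500/well, were stimulated with 9-cis-RA at 500 or 100 nM final alongside test compound for 18 h at 37 C.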

[9] = molecular target: Retinoic acid receptor RXR-alpha (Homo sapiens) (UniProt P19793); assay: as above; conditions: HEK293T RXRa-UAS-bla, beta-lactamase ratio, antagonist mode
Chain of Retinoic acid receptor RXR-alpha (Homo sapiens) (P19793 whole entry, looked up): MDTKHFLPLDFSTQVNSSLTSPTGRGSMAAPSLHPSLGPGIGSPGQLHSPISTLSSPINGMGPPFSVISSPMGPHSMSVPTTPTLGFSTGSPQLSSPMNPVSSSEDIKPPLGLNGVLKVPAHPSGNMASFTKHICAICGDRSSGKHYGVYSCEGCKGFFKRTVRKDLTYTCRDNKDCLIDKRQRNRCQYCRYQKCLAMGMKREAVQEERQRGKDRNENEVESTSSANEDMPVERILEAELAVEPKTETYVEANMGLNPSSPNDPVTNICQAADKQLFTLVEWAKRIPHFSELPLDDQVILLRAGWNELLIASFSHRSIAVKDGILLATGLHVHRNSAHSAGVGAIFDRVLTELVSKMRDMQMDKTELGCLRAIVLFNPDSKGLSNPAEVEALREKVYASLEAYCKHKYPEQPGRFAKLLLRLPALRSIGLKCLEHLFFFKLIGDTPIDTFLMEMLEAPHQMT
Outline: as §1

[10] = qHTS assay for small molecule disruptors of the mitochondrial membrane potential - 1 hr assay (AID 651754; calls by dose curve; note: nearly all actives have a fitted effect of over 35% in size; note: potency is the fitted concentration of half-maximal effect)
Outline: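 Mitochondrial potential in living HepG2 cells after 1 hr compound treatment at 37C was read with Mito-MPS dye added for a further 30 min. Red aggregate and green monomer fluorescence were measured; loss of potential leaves dye as cytoplasmic monomers.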

[11] = molecular target: Nuclear receptor subfamily 1 group I member 2 (Rattus norvegicus) (UniProt Q9R1A7); assay: qHTS assay for small molecule activators of the rat pregnane X receptor (rPXR) signaling pathway (AID 651751; call rule not given here; note: 0% is about no effect); conditions: rPXR reporter cells, luciferase (One-Glo), 24 h
Chain of Nuclear receptor subfamily 1 group I member 2 (Rattus norvegicus) (Q9R1A7 whole entry, looked up): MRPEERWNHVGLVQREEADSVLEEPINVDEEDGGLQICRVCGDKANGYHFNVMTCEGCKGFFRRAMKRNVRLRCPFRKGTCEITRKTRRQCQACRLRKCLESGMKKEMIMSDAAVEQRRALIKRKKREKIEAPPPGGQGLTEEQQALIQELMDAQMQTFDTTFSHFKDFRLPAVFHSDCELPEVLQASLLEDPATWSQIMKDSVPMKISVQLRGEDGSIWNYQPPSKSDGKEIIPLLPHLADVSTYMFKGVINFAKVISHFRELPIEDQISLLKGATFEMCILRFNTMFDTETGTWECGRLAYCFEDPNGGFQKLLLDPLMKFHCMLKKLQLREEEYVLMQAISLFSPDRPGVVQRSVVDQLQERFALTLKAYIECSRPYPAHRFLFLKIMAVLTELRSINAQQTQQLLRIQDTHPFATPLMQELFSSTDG

[12] = qHTS assay for small molecule activators of the human pregnane X receptor (PXR) signaling pathway (AID 720659; call rule not given here; note: 0% is about no effect)
[13] = molecular target: Estrogen receptor (Homo sapiens) (UniProt P03372); assay: qHTS assay for small molecule antagonists of estrogen receptor alpha signaling (AID 588513; active = well fitted curve in the direction sought with a large enough effect in the signal ratio, with a control signal flat, not every such curve was filed as active; inconclusive = small, poorly fitted or top-dose-only effect, or effect the other way, or a change in a side signal; inactive = no such curve, though single readings can be large or run the other way; the % refers to the signal ratio; note: potency is the fitted concentration of half-maximal effect)
Chain of Estrogen receptor (Homo sapiens) (P03372 whole entry, looked up): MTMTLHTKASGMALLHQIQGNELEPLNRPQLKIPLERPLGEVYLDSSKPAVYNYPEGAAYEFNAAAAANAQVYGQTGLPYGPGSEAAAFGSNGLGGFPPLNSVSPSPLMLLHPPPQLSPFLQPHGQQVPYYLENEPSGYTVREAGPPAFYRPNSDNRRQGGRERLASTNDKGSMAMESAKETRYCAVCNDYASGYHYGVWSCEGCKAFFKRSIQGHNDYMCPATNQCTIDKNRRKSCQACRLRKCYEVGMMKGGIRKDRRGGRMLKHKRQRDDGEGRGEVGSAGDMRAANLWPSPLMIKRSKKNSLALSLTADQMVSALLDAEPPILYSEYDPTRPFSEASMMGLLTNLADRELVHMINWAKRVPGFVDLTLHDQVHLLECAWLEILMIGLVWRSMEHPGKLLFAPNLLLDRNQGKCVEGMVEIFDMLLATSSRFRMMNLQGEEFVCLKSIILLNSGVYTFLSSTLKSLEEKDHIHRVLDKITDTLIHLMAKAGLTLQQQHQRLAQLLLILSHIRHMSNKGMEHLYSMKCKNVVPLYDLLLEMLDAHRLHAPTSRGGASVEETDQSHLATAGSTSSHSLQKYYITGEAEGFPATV
Outline: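 Fluorescence from CCF4 substrate after 2 h at room temperature gave reporter activity; cells had been exposed to compound and 0.5nM 17-beta-estradiol for 18 h at 37 C. Hill-equation fitting yielded IC50 and maximal response.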

[14] = molecular target: Bile acid receptor (Homo sapiens) (UniProt Q96RI1); assay: qHTS assay for small molecule agonists of farnesoid X receptor signaling (AID 588527; calls by dose curve;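 note: 0% = vehicle basal and 100% = reference agonist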); conditions: HEK293T FXR-UAS-bla, beta-lactamase ratio, 16 h; activation: stronger effect = higher value
Chain of Bile acid receptor (Homo sapiens) (Q96RI1 whole entry, looked up): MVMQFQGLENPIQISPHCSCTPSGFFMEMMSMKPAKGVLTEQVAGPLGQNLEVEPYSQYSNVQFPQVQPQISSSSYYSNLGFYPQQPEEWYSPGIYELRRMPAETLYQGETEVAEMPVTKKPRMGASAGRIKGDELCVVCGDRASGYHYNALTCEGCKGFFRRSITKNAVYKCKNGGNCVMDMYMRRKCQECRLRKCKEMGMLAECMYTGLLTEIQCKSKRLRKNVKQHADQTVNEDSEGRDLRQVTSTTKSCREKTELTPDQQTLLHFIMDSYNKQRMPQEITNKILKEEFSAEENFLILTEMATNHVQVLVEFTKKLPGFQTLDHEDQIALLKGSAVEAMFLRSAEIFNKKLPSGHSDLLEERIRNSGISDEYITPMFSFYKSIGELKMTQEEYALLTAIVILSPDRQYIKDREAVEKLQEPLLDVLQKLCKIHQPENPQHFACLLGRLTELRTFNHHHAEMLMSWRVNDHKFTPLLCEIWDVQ
Outline: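 FXR-UAS-bla HEK293T cells (10% dialyzed FBS) preincubated 5-7 h at 37 C, then compounds at up to 92 uM for 16 h at 37 C. CCF4 beta-lactamase read-out after 2 h RT. Normalized to chenodeoxycholic acid (100 uM) and DMSO; Hill fit gave EC50 and efficacy.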

[15] = molecular target: Thyroid hormone receptor beta (Homo sapiens) (UniProt P10828); assay: qHTS assay for small molecule agonists of thyroid hormone receptor beta signaling (AID 588545; calls by dose curve)
Chain of Thyroid hormone receptor beta (Homo sapiens) (P10828 whole entry, looked up): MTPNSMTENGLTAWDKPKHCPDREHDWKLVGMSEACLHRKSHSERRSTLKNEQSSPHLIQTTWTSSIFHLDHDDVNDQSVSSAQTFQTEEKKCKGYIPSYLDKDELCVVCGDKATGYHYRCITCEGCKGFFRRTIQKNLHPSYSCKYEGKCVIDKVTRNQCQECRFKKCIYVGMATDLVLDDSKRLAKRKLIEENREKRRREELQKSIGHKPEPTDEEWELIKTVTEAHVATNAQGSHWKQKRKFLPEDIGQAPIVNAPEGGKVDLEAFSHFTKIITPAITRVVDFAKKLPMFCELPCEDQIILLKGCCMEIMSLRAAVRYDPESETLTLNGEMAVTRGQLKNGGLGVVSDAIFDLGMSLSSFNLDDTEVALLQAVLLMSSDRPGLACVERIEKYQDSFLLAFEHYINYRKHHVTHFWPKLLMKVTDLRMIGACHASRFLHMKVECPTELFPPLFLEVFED
Outline: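 Agonist activity was read as beta-lactamase CCF4 fluorescence (405 ex, 460/530 em), scaled between DMSO (0%) and 10 nM T3 (100%), then Hill-fitted for EC50 and efficacy. HEK 293 TR-UAS-bla cells in 2% charcoal/dextran FBS medium were exposed 18 h at 37 C.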

[16] = molecular target: Thyroid hormone receptor beta (Homo sapiens) (UniProt P10828); assay: qHTS assay for small molecule antagonists of thyroid hormone receptor beta signaling (AID 588547; active = well fitted inhibition curve with a large enough effect in the signal ratio, with a control signal flat, not every such curve was filed as active; inconclusive = small, poorly fitted or top-dose-only effect, or effect the other way, or a change in a side signal; the % refers to the signal ratio;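 note: cells stimulated with 0.4 nM T3 agonist during compound exposure; % is set by controls: 0 for no effect and ±100 for the full control effect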); conditions: TR-UAS-bla HEK293, beta-lactamase ratio, antagonist mode, 18 h
Outline: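 TR-UAS-bla GripTite HEK293 cells in 2% charcoal/dextran FBS medium were preincubated 4 h at 37 C, given compound (0.59 nM to 92 uM) plus 0.4 nM T3 (final) for 18 h, then CCF4 for 2 h at RT; Hill fit gave IC50.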

[17] = qHTS assay for small molecule agonists of the antioxidant response element (ARE) signaling pathway (AID 651741; active = well fitted activation curve with a large enough effect in the signal ratio; inconclusive = small, poorly fitted or top-dose-only effect, or effect the other way, or a change in a side signal; the % refers to the signal ratio; note: potency is the fitted concentration of half-maximal effect)
Outline: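 Reporter: beta-lactamase under ARE, stably in HepG2. Exposure: 16 h, 37 C, compounds delivered in DMSO by pin tool after 5 h cell preincubation. Readout: FRET substrate fluorescence after 2 h at RT.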

[18] = molecular target: Glucocorticoid receptor (Homo sapiens) (UniProt P04150); assay: qHTS assay for small molecule agonists of glucocorticoid receptor signaling (AID 588532; active = well fitted curve in the direction sought with a large enough effect in the signal ratio, with a control signal flat; inconclusive = small, poorly fitted or top-dose-only effect, or a change in a side signal; inactive = no such curve, though single readings can be large or run the other way; the % refers to the signal ratio;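 note: 100% = dexamethasone at 0.1 µM and 0% = DMSO only wells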); conditions: HeLa MMTV-bla, beta-lactamase ratio, agonist, 18 h; activation: stronger effect = higher value, percent of dexamethasone control, DMSO zero
Chain of Glucocorticoid receptor (Homo sapiens) (P04150 whole entry, looked up): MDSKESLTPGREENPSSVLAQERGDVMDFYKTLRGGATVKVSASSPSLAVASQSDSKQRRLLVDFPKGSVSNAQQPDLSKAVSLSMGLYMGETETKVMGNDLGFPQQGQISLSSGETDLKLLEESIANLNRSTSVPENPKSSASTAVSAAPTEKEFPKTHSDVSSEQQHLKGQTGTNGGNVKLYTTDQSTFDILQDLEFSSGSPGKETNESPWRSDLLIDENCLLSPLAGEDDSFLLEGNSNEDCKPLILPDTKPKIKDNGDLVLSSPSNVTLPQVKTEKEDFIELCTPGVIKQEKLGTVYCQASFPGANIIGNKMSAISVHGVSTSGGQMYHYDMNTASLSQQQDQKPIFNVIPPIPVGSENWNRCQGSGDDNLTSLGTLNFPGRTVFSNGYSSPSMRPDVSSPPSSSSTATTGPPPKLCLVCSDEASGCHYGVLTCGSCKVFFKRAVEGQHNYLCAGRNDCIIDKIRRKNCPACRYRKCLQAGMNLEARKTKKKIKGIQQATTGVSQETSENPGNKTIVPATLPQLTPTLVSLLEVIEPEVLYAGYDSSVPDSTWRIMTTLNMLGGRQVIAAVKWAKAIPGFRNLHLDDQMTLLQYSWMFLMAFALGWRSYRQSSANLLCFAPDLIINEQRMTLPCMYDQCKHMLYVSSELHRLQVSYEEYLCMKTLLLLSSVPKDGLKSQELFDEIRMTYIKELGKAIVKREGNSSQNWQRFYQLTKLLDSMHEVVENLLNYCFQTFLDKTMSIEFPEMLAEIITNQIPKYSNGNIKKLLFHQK
Outline: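 MMTV-bla HeLa, beta-lactamase reporter; medium with 1% charcoal/dextran-stripped FBS; cpds up to 92 uM, 18 h, 37 C; CCF4 readout 460/530 nm; Hill fit → EC50, efficacy vs 0.1 uM dexamethasone = 100%.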

[19] = Cell Viability - LYMP2-026 (AID 989); note: nearly all actives have a fitted effect of over 50% in size; note: potency is the fitted concentration of half-maximal effect
Outline: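 Cytotoxicity read as ATP-dependent luminescence (CellTiter-Glo, 30 min room temperature) after 24 h compound treatment at 37 C. LYMP2-026 lymphoblastoid line seeded at 2500 cells/well; AC50 derived by standard Hill equation.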

[20] = molecular target: Glucocorticoid receptor (Homo sapiens) (UniProt P04150); assay: qHTS assay for small molecule antagonists of glucocorticoid receptor signaling (AID 588533; active = well fitted inhibition curve with a large enough effect in the signal ratio, with a control signal flat, not every such curve was filed as active; inconclusive = small, poorly fitted or top-dose-only effect, or effect the other way, or a change in a side signal; the % refers to the signal ratio;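 note: cells stimulated with 2 nM dexamethasone as agonist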; note: potency is the fitted concentration of half-maximal effect)
Outline: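 Antagonist-mode qHTS: compound titrations added to GRE-bla HeLa cells, then dexamethasone 2 nM final; 18 h, 37 C. CCF4 FRET fluorescence normalized to dexamethasone and DMSO; IC50 from Hill fit.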

CN1[C@@H]2CC[C@H]1CC(O[C@@H](c1ccccc1)c1ccccc1N)C2 (stereo partly specified)
active: Potency [1] 0.0141 µM
inactive: outcome [2] | outcome [3] | outcome [4]

CC(C)n1cc2c3c(cccc31)[C@@H]1C[C@H](C(=O)O[C@@H](C)[C@H](C)O)CN(C)[C@H]1C2
inactive: Potency [1] | outcome [2] | outcome [3] | outcome [4]

CC(C)(O)[C@H]1[C@H]2OC(=O)[C@@H]1[C@]1(O)C[C@H]3O[C@]34C(=O)O[C@H]2[C@]14C (tested in a mixture with another compound)
inactive: outcome [2] | outcome [3]

Ic1ccccc1CN[C@@H]1C2CCN(CC2)[C@H]1C(c1ccccc1)c1ccccc1
inactive: outcome [2] | outcome [3] | outcome [4]

C=C(C)[C@H]1Cc2c(ccc3c2O[C@H]2COc4cc(OC)c(OC)cc4[C@@H]2C3=O)O1
inactive: outcome [2] | outcome [3] | outcome [4]

C=CCN1CC[C@]23c4c5ccc(O)c4O[C@@H]2C(=O)CC[C@@]3(O)[C@H]1C5
inactive: outcome [2] | outcome [3] | outcome [4]

O=[N+]([O-])c1ccc(O[C@H]2O[C@@H](CO)[C@@H](O)[C@@H](O)[C@@H]2F)c([N+](=O)[O-])c1
inactive: outcome [2] | outcome [3]

C[C@]12Cc3cn4c(nc3C=C1CC[C@H]1[C@@H]2CC[C@@]2(C)[C@H]1CC[C@@]2(O)C#N)nc1ccccc14
inactive: Potency [1] | outcome [3] | outcome [4]

CCCN1CCC[C@H](c2cccc(C#N)c2)C1
inactive: outcome [2] | outcome [3] | outcome [4]

NC(=O)c1ccc(OC[C@H](O)CN2CC=C(c3ccc(F)cc3)CC2)cc1
active: Potency [1] 6.31 µM
inactive: outcome [2] | outcome [3] | outcome [4]

C[C@]1(C(=O)O)[C@@H]2CC[C@@H](O2)[C@@]1(C)C(=O)O
inactive: Potency [1] | outcome [2] | outcome [3] | outcome [4]

C=CCN1C[C@@H](C)N([C@H](c2ccc(C(=O)N(CC)CC)cc2)c2cccc(OC)c2)C[C@H]1C
inactive: outcome [2] | outcome [3] | outcome [4]
active: Potency [1] 14.1 µM

N#CC(Cl)Cl
inactive: outcome [6] | outcome [7] | max response [9] 0.201% | Potency [10] | max response [11] 0.641% | outcome [12]
6.6%: max response [8]
active: Potency [5] 5.01 µM

COP(=O)(OC)O/C(=C\Cl)c1cc(Cl)c(Cl)cc1Cl
inactive: Potency [13] | activation [14] -2.88% | outcome [6] | Potency [15] | activity change % (negative = inhibition) [16] 2.4% | max response [11] 1.57%
active: Potency [17] 37.6 µM

CC(C)CC(C)Nc1ccc(Nc2ccccc2)cc1 (stereo unspecified)
inactive: caspase-3 activation [5] 17.5% | activation [18] 4.35% | outcome [6] | outcome [7] | max response [9] -33.2%
-4.53%: max response [8]
active: Potency [13] 25.1 µM [inconclusive] | Potency [17] 59.6 µM

O=C(CCl)c1ccccc1
39.8 µM (active) and inactive: Potency [20]
-13.4%: max response [8]
active: Potency [19] 12.6 µM | Potency [17] 61.1 µM
inactive: caspase-3 activation [5] -8.71% | activation [18] 5.85% and 11.4% | outcome [6] | outcome [7] | Potency [15] | max response [9] 9.61% | activity change % (negative = inhibition) [16] -10.9% | Potency [10] | max response [11] -5.24% and -3.68% | outcome [12]

Nc1ccccc1C(=O)OCCc1ccccc1
-8.78%: max response [8]
inactive: caspase-3 activation [5] -5.89% | Potency [19] | activation [18] -0.582% | Potency [20] | outcome [7] | Potency [15] | activity change % (negative = inhibition) [16] -14.2% | outcome [12]

CCCCCCCCn1sccc1=O
inactive: activation [14] 6.4% | Potency [20] | outcome [6] | outcome [7] | Potency [15]
active: Potency [19] 3.98 µM | Potency [13] 14.1 µM [inconclusive] | Potency [17] 66.8 µM and 54.5 µM

CN(C)c1ccc(N=O)cc1
inactive: activation [14] -4.92% | Potency [15]
active: Potency [19] 2.51 µM | Potency [13] 22.4 µM [inconclusive]

[CH3][Hg][Cl]
-30.3%: max response [8]
inactive: caspase-3 activation [5] -8.35% | activation [18] -4.13%
active: Potency [19] 5.01 µM | Potency [13] 39.8 µM [inconclusive] | Potency [20] 11.2 µM | Potency [9] 2.24 µM | Potency [10] 21.1 µM

OC(c1ccc(Cl)cc1)(c1ccc(Cl)cc1)C(Cl)(Cl)Cl
-2.98%: max response [8]
inactive: Potency [19] | Potency [13] | activation [14] 3.21% and 2.17% | activation [18] 4.22% | Potency [20] | outcome [6] | outcome [7] | Potency [15] | max response [9] 3.94% | activity change % (negative = inhibition) [16] -3.99% | Potency [10] | max response [11] -0.762% and 6.21% | outcome [12]

O=C(O)C1C(C(=O)O)C2(Cl)C(Cl)=C(Cl)C1(Cl)C2(Cl)Cl (stereo unspecified)
inactive: caspase-3 activation [5] -0.527% | Potency [19] | Potency [13] | activation [14] 0.987% | activation [18] -1.68% | Potency [20] | outcome [6] | max response [9] -12.3% | activity change % (negative = inhibition) [16] -20.8% | Potency [10] | max response [11] 0.252%
-3.5%: max response [8]
